# A selection: hits, their analogues and other compounds. The true share with any hit is near 3.4%.
# proKLK7 act – proKLK7 (human) activation, primary screen | P49862 | purified proKLK7, EDANS-DABCYL substrate fluorescence; 100% is mature enzyme control, 0% vehicle | activation, % at 7 µM | 370,000 compounds, 0.9% hits | AID 652039;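 active means activation above the mean of all tested compounds plus 3 SD, computed per campaign excluding outliers beyond control limits, cut at about 13% in these data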
# PLC-beta3 inh – blocks human PLC-beta3 enzyme activity; Q01970; Purified PLC-beta3, fluorogenic substrate, fluorescence; inhibition, % at 12.2 µM; 370,000 compounds, 0.18% hits; in the data active means inhibition above about 11%;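 further: 0% = median of compound wells on plate and 100% = full blocker control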
# ADAM17 inh – inhibits human ADAM17 | 370,000 compounds, 0.83% hits | AID 720648 | P78536 | recombinant ADAM17, EDANS/DABCYL FRET peptide cleavage | inhibition, % at 6.95 µM;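 active means inhibition above the mean of compounds lying between control limits plus 3 SD, set per campaign, cut at about 8.5% in these data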;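 further: 0% = DMSO-only wells as the low control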
# Target sequence (P78536 215-824 limits assumed): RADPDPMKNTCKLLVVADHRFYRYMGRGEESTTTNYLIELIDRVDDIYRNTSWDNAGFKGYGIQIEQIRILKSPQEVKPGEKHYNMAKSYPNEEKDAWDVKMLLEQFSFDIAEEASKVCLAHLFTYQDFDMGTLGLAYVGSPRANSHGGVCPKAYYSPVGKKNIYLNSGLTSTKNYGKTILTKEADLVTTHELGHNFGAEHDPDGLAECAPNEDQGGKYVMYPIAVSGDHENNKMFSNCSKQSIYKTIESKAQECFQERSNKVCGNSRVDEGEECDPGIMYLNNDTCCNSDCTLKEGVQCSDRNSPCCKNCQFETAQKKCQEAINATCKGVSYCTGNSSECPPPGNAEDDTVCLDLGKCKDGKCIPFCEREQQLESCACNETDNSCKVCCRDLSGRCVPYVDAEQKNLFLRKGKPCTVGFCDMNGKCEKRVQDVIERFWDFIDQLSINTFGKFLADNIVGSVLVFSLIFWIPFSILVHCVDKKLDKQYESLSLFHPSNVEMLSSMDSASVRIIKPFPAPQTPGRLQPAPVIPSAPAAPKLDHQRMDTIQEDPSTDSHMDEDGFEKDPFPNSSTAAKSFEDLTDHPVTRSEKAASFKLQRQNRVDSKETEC
# PLCg1 inh – inhibitors of human phospholipase C gamma1; purified PLC-gamma1, fluorogenic substrate, fluorescence; inhibition, % at 12.2 µM; 370,000 compounds, 0.84% hits; P19174; in the data active means inhibition above about 9.5%
# ADAM10 inh – inhibitors of human ADAM10; O14672; recombinant ADAM10, EDANS/DABCYL FRET peptide cleavage, 3 h; inhibition, % at 7 µM; 370,000 compounds, 0.62% hits; AID 720582;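 active means inhibition above a per-campaign cutoff equal to the mean of compounds falling between control-based bounds plus 3 SD, cut at about 20% in these data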;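 further: 0% = DMSO wells while the 100% control is not disclosed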
# sPLA2-III inh – Blocks human group III sPLA2 activity; inhibition, % at 12.2 µM; AID 743126; 370,000 compounds, 0.56% hits; QFRET BODIPY PC-A2 liposome hydrolysis, fluorescence; Q9NZ20;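 active means inhibition above mean plus 3 SD of compounds lying within the high and low control bounds, cut at about 19% in these data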;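 further: 0% = median of test compound wells and 100% = no enzyme DMSO wells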
# KLK7 act conf – confirmation of human kallikrein-7 zymogen activators. shares compounds with proKLK7 act. purified proKLK7, EDANS-DABCYL substrate fluorescence; scaled: vehicle 0, mature enzyme 100. activation, % at 7 µM. 3,200 compounds, 68% hits. AID 686949;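 active means activation, as change over the incubation, above the mean of all tested compounds plus 3 SD, cut at about 13% in these data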
# EDANS-DABCYL int – optically interferes with EDANS-DABCYL signal, flagging KLK7 hits | shares compounds with proKLK7 act | EDANS-DABCYL substrate fluorescence interference, no enzyme, 4 h; solvent 0%, active enzyme control 100% | 3,200 compounds, 80% hits | activation, % at 7 µM;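 active means activation above the all-compound mean plus 3 SD, ignoring values outside control-based bounds, cut at about 4.8% in these data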;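 further: value is the 4 h activation minus the activation read at time zero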
# * = called active by the depositor; i = inactive; · = no result shown.
SMILES,proKLK7 act,PLC-beta3 inh,ADAM17 inh,PLCg1 inh,ADAM10 inh,sPLA2-III inh,KLK7 act conf,EDANS-DABCYL int
CCCCCCCCN1C(=O)[C@@H](CC(=O)N2CCSCC2)C[C@@]2(C(=O)OC)C1=C[C@H](C(C)(C)C)O[C@@H]2C,0.3,2.1,-0.3,-2.3,6.4,1.1,·,·
O=C(NC1CCCCN(Cc2ccc(Cl)cc2)C1=O)c1cccc([N+](=O)[O-])c1 (stereo not given),0.2,-1.4,-3.1,-0.9,-0.5,2.0,·,·
CN[C@H]1C[C@H]2c3[nH]c4cccc(-c5ccccc5)c4c3CCN2C[C@H]1[C@H](C)O,-2.9,-217.2,-18.8,-193.8,-71.0,-4.9,·,·
c1ccc2c(c1)NC1(CCCCC1)n1c-2nc2ccccc21,63.3*,i,i,i,i,0.5,7.3,12.1*
CC(C)[C@H](NC(=O)OC(C)(C)C)C(=O)N1CCC(Oc2cccnc2)CC1,0.8,4.3,-1.1,2.1,5.1,3.4,·,·
O=C(CCc1ccccc1)Nc1ccccc1[N+](=O)[O-],0.2,2.0,1.8,5.3,6.2,-5.3,·,·
CC(C)CNC(=O)OCc1cn(Cc2ccccc2C(F)(F)F)nn1,-0.5,0.3,-8.2,-1.8,-7.4,1.9,·,·
O=C(Nc1ccc(O)c(C(=O)O)c1)Oc1ccccc1,25.8*,-110.6,-77.1,-72.1,-181.8,0.8,30.2*,28.0*
CN(C)S(=O)(=O)c1cccc(C(=O)NCCNC(=O)c2cccc(S(=O)(=O)N(C)C)c2)c1,-0.6,-4.0,-3.5,2.2,3.0,1.4,·,·
Cc1ccc(NC(=O)[C@@H]2CCCN2S(=O)(=O)c2cccc3cccnc23)c(C)c1,·,4.7,-0.1,5.9,0.8,2.7,·,·
Nc1ccc(-c2nc3ncccc3o2)cc1,38.5*,i,i,i,i,-1.0,58.0*,71.2*
O=C1CCC[C@H]2Cc3nc4cc5c(cc4cc3C[C@]23CCCN13)OCO5,·,-3.7,-12.9,-2.3,-41.6,1.3,·,·
CCC(=O)Nc1nc2ccccc2n1CCN(C)C,-0.5,2.1,-0.7,2.2,3.0,-2.6,·,·
C[C@H](O)[C@@H]1C(=O)N2CCc3c([nH]c4c(-c5ccccc5)cccc34)[C@@H]2C[C@@H]1N(C)C(=O)c1ccco1,0.3,-49.4,-31.9,-40.5,-121.1,-36.7,·,·
Cc1cccc(C)c1N(CC(O)Cn1c2ccccc2c2ccccc21)S(C)(=O)=O (stereo not given),0.4,1.7,5.5,-0.2,14.3,-58.3,·,·
C[C@H](O)[C@@H]1C(=O)N2CCc3c([nH]c4ccccc34)[C@@H]2C[C@@H]1N(C)C(=O)c1ccco1,50.6*,i,i,i,i,-0.6,55.4*,59.9*
CC(=O)Nc1ccc2nc(-c3ccncc3)[nH]c2c1,21.7*,i,-137.1,i,-465.9,5.2,17.0*,21.4*
N#Cc1ccc(CSc2nnc(-c3ccccn3)n2-c2ccccc2)cc1,-0.4,1.9,0.7,2.9,-14.9,-7.4,·,·
C=CCn1c(SCC(=O)Nc2ccc(CCCC)cc2)nnc1-c1ccc(Cl)cc1,-0.5,-0.1,-1.5,-1.8,-0.1,3.3,·,·
CCc1cc2c(=O)c(Oc3ccccc3F)c(C)oc2c(CN(C)C)c1O,63.4*,i,i,i,i,-1.4,72.1*,74.3*
CN1CCCC1CCNc1ccc2c(=O)c3ccccc3oc2c1 (stereo not given),76.2*,i,i,i,i,2.3,71.7*,80.0*
COc1cc2cc(Oc3ccc4ccc(=O)oc4c3)c(=O)oc2cc1O,37.3*,-72.3,-36.4,-55.0,-170.6,-0.6,36.4*,39.8*
CCCCOc1ccc(N2C(=O)CC(N(O)c3ccccc3)C2=O)cc1 (stereo not given),32.9*,-2.9,2.1,2.1,0.0,-2.1,35.7*,33.3*
C#CCn1c(=NC(=O)c2sc3ccccc3c2Cl)sc2cc(S(N)(=O)=O)ccc21,29.7*,-71.8,-10.7,-60.5,-22.6,-0.1,-0.5,2.0
CC(C)(C)OC(=O)C(Oc1ccccc1[N+](=O)[O-])C(=O)OC(C)(C)C,324.9*,-1.5,-3.8,4.3,-16.8,-19.3,217.4*,204.8*
SMILES,proKLK7 act,PLC-beta3 inh,ADAM17 inh,PLCg1 inh,ADAM10 inh,sPLA2-III inh,KLK7 act conf,EDANS-DABCYL int
CCN(CC)CCNc1c2c(c(C#N)c3nc4ccccc4n13)CCCC2,10.5,-314.2,-56.3,-230.7,-266.9,0.2,·,·
CCN(CC)CCNc1cc(C)c(C#N)c2nc3ccccc3n12,131.7*,i,i,i,i,-4.3,9.7,5.4*
O=S(=O)(c1cccc(-c2n[nH]c(=S)n2-c2cccc(C(F)(F)F)c2)c1)N1CCOCC1,-0.6,-9.0,2.2,-5.9,-3.5,16.5,·,·
COc1ccc([C@H]2OC(=O)C[C@@H]2C(=O)N2CCN(c3ccccc3Cl)CC2)cc1OC,-0.6,-2.3,-0.9,-4.0,-5.1,5.3,·,·
FC(F)(F)c1ccccc1Cn1ccc2ccc(-c3ccc4ccn(Cc5ccccc5C(F)(F)F)c4c3)cc21,-0.2,-1.6,0.1,0.2,4.4,5.8,·,·
Cn1c(SCC(=O)Nc2ccc(NC(=O)c3cccs3)cc2)nnc1-c1ccncc1,51.2*,5.3,-2.9,3.6,6.0,8.6,1.2,0.1
CCOC(=O)N1CCN(C(=O)c2cccn3c(=O)c4sccc4nc23)CC1,73.3*,i,-481.8,i,i,5.2,63.3*,69.1*
CCCN1C(=O)c2ccccc2NC1c1ccc(O)c(OCC)c1 (stereo not given),14.1*,-288.5,-252.8,-206.6,i,-9.3,10.4,6.7*
COC(=O)[C@]12C[C@H](CC(=O)NCCCN3CCCC3=O)C(=O)N(CCC3=CCCCC3)C1=C[C@H](C(C)C)O[C@@H]2C1CC1,-0.2,2.9,-0.8,0.5,5.8,-5.8,·,·
S=C(NCC1CCCCC1)OC1CCC12CCC(c1ccccc1)CC2 (stereo not given),-0.2,1.7,-1.3,2.8,-1.8,14.6,·,·
COc1ccc(C2C=C(c3ccccc3)Nc3ncnn32)cc1 (stereo not given),52.5*,i,-415.2,i,i,-5.4,71.2*,73.9*
O=C(c1cncnc1)N1CCC(n2nnc3ncccc32)CC1,-0.2,0.8,0.1,-1.4,-6.5,1.7,·,·
Cc1cc(C)cc(C(=O)OCCN(C)C2CN(Cc3cn(Cc4ccccc4C(F)(F)F)nn3)S(=O)(=O)C2)c1 (stereo not given),0.1,2.8,0.3,0.9,2.6,-11.8,·,·
CCN(CC)CCNC(=O)c1cc(-c2ccco2)nc2ccccc12,60.5*,i,i,i,i,-3.3,57.2*,73.4*
O=C1CC(O)(C(F)F)Oc2ccc3ccccc3c21 (stereo not given),46.9*,-232.5,-145.4,-197.2,-455.0,0.8,1.6,2.5
